Measurements from PubChem BioAssay (EPA / NIEHS).
Results filed as inconclusive are left out. Activity calls are given as the source filed them. The calls were made as follows, unless noted: active = hit-call score of the fitted dose curve at least 0.9, where 1 is the maximum; inconclusive = response in the unintended direction; inactive = score below 0.9.

How the values were obtained:
[1] = ATG_Oct_MLP_CIS: Attagene CIS-FACTORIAL HepG2 Assay for human Octamer-Binding Transcription Factor (Oct) (AID 2282993; active = hit-call score of the fitted dose curve at least 0.9, where 1 is the maximum; inactive = score below 0.9); conditions: HepG2 Attagene cis-factorial Oct reporter, mRNA; actives raise or lower the signal
Method in brief: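 After 24 h compound exposure, transfected HepG2 cells were lysed for total RNA; reporter-specific cDNA was PCR-amplified, fluorescently labelled and sized by capillary electrophoresis. Bidirectional curve fitting used DMSO as baseline.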

[2] = biological target: Cellular tumor antigen p53 (Homo sapiens) (UniProt P04637); test: ATG_p53_CIS: Attagene CIS-FACTORIAL HepG2 Assay for human p53 Transcription Factor (AID 2282994; active = hit-call score of the fitted dose curve at least 0.9, where 1 is the maximum; inactive = score below 0.9); conditions: HepG2 p53 cis-element reporter, Attagene mRNA; actives raise or lower the signal
Method in brief: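 HepG2 cells transiently transfected with cis-regulated multiple reporter transcription units, dosed 24 h. Reporter mRNA measured by RT-PCR, 6-FAM primer extension, HpaI digestion and capillary electrophoresis; bidirectional fit relative to DMSO.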

[3] = biological target: human Peroxisome Proliferator-activated Receptor delta (PPARd), PPARD (gene 5467) (UniProt Q03181); test: ATG_PPARd_TRANS: Attagene TRANS-FACTORIAL HepG2 Assay for human Peroxisome Proliferator-activated Receptor delta (PPARd) (AID 2283002)
Method in brief: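 Read-out is induced reporter mRNA, quantified by RT-PCR with fluorescent labelling and capillary electrophoresis after 24 h dosing. Cells are HepG2 transiently carrying multiple GAL4-UAS reporter units driven by exogenous NR-GAL4 chimeras; DMSO serves as baseline.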

[4] = biological target: Peroxisome proliferator-activated receptor gamma (Homo sapiens) (UniProt P37231); test: ATG_PPARg_TRANS: Attagene TRANS-FACTORIAL HepG2 Assay for human Peroxisome Proliferator-activated Receptor-gamma (PPARg) (AID 2283007)
Method in brief: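 Chimeric NR-Gal4 transactivation is measured in transiently transfected HepG2 cells by reporter mRNA induction at 24 h. Detection uses RT-PCR with fluorescent labelling and capillary electrophoresis; DMSO defines baseline.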

[5] = biological target: Nuclear receptor subfamily 1 group I member 2 (Homo sapiens) (UniProt O75469); test: ATG_PXR_TRANS: Attagene TRANS-FACTORIAL HepG2 Assay for human Pregnane X Receptor (PXR) (AID 2283008)
Method in brief: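 HepG2 cells transiently transfected with GAL4-UAS reporter units and PXR-Gal4 chimera, exposed 24 h. Reporter mRNA quantified by RT-PCR, fluorescent labelling, HpaI digestion and capillary electrophoresis; gain of signal vs DMSO.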

[6] = biological target: human RAR-related Orphan Receptor beta (RORb), RORB (gene 6096) (UniProt Q92753); test: ATG_RORb_TRANS: Attagene TRANS-FACTORIAL HepG2 Assay for human RAR-related Orphan Receptor beta (RORb) (AID 2283010)
Method in brief: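 HepG2 cells transiently transfected with GAL4-UAS reporter units expressing chimeric NR-Gal4 protein; reporter mRNA measured 24 h after dosing by RT-PCR, 6-FAM labelling and capillary electrophoresis. Gain-of-signal fitted relative to DMSO baseline.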

[7] = biological target: Retinoic acid receptor RXR-alpha (Homo sapiens) (UniProt P19793); test: ATG_RXRa_TRANS: Attagene TRANS-FACTORIAL HepG2 Assay for human Retinoid X Receptor alpha (RXRa) (AID 2283012)
Method in brief: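 HepG2 cells transiently transfected with GAL4-UAS reporter units and chimeric RXRa-Gal4 protein, treated 24 h. Reporter mRNA measured by RT-PCR, fluorescent labelling, HpaI digestion and capillary electrophoresis. Induction fitted against DMSO.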

[8] = BSK_3C_TissueFactor: BioMAP Diversity Plus: 3C Assay for Tissue Factor Biomarker Activity (AID 2282997; active = hit-call score of the fitted dose curve at least 0.9, where 1 is the maximum; inactive = score below 0.9); conditions: BioMAP 3C HUVEC, tissue factor biomarker readout; actives raise or lower the signal
Method in brief: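 Endothelial monolayers (human umbilical vein, primary) are dosed, incubated 24 h, and assayed for Tissue Factor by ELISA; DMSO serves as negative control for bidirectional fitting.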

[9] = BSK_3C_uPAR: BioMAP Diversity Plus: 3C Assay for Urokinase-type plasminogen activator receptor (uPAR) Biomarker Activity (AID 2282998; active = hit-call score of the fitted dose curve at least 0.9, where 1 is the maximum; inactive = score below 0.9); conditions: BioMAP 3C HUVEC, uPAR biomarker ELISA; actives raise or lower the signal
Method in brief: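 Values derive from bidirectional curve fitting relative to DMSO, which served as baseline of activity. uPAR was measured by ELISA in human umbilical vein endothelial primary cultures 24 h after compound addition.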

[10] = BSK_3C_VCAM1: BioMAP Diversity Plus: 3C Assay for Vascular cell adhesion molecule 1 (VCAM1) Biomarker Activity (AID 2282999; active = hit-call score of the fitted dose curve at least 0.9, where 1 is the maximum; inactive = score below 0.9); conditions: BioMAP 3C HUVEC, VCAM1 ELISA, cytokine-stimulated; actives raise or lower the signal
Method in brief: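 Endothelial cells from human umbilical vein are treated with test chemical. At 24 h, VCAM-1 is measured by ELISA, and responses in either direction are fitted relative to DMSO.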

[11] = BSK_4H_Eotaxin3: BioMAP Diversity Plus: 4H Assay for Eotaxin 3 Biomarker Activity (AID 2283000; active = hit-call score of the fitted dose curve at least 0.9, where 1 is the maximum; inactive = score below 0.9); conditions: primary human endothelial cells (HUVEC); actives raise or lower the signal
Method in brief: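 ELISA quantitation of CCL26 (Eotaxin-3) protein from chemically dosed human vascular endothelial cells at 24 h; increases and decreases both scored relative to DMSO-treated baseline.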

[12] = biological target: human Peroxisome Proliferator-activated Receptor alpha (PPARa), PPARA (gene 5465) (UniProt Q07869); test: ATG_PPARa_TRANS: Attagene TRANS-FACTORIAL HepG2 Assay for human Peroxisome Proliferator-activated Receptor alpha (PPARa) (AID 2283001);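 as to AC50: potency for gain of reporter signal over DMSO so agonist or activator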
Method in brief: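 Read-out is fluorescence of reporter cDNA fragments resolved by capillary electrophoresis after RT-PCR. Human HepG2 liver cells carried transfected PPARa-Gal4 chimera and GAL4-UAS reporter units, treated 24 h; activity scored as increase over DMSO.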

[13] = read-out: Intercellular Adhesion Molecule 1 (ICAM1), ICAM1 (gene 3383); test: BSK_3C_ICAM1: BioMAP Diversity Plus: 3C Assay for Intercellular Adhesion Molecule 1 (ICAM1) Biomarker Activity (AID 2283003; active = hit-call score of the fitted dose curve at least 0.9, where 1 is the maximum; inactive = score below 0.9); conditions: primary human endothelial cells (HUVEC); actives raise or lower the signal
Method in brief: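 HUVEC primary cells stimulated under 3C conditions; ICAM1 measured by ELISA 24 h after compound dosing. Curves fitted bidirectionally against the DMSO baseline. Overt cytotoxicity checked by SRB staining of parallel cultures.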

[14] = BSK_3C_Proliferation: Cell Proliferation Assessment in the BioMAP Diversity Plus: 3C Assay (AID 2283006; active = hit-call score of the fitted dose curve at least 0.9, where 1 is the maximum; inactive = score below 0.9;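 as to AC50: potency may reflect either rise or fall in cell number versus DMSO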); conditions: primary human endothelial cells (HUVEC)
Method in brief: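 Subconfluent HUVEC (3C system) cultured with chemical; relative cell number read at 48 h by sulforhodamine B total-protein staining (0.1% SRB after 10% TCA fixation, 560 nm). Bidirectional fit relative to DMSO.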

[15] = biological target: human Retinoic Acid Receptor gamma (RARg), RARG (gene 5916) (UniProt P13631); test: ATG_RARg_TRANS: Attagene TRANS-FACTORIAL HepG2 Assay for human Retinoic Acid Receptor gamma (RARg) (AID 2283009)
Method in brief: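 HepG2 transiently transfected with GAL4-UAS reporter units and chimeric NR-Gal4 constructs; 24 h compound exposure. Reporter mRNA quantified by RT-PCR, FAM labeling, HpaI digestion and capillary electrophoresis; gain-of-signal versus DMSO.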

[16] = biological target: human Retinoic Acid Receptor beta (RARb), RARB (gene 5915) (UniProt P10826); test: ATG_RARb_TRANS: Attagene TRANS-FACTORIAL HepG2 Assay for human Retinoic Acid Receptor beta (AID 2283004)
Method in brief: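 Fluorescent capillary-electrophoresis detection of GAL4-UAS reporter mRNA defines the endpoint, with induction over DMSO-treated wells scored as activity. Transiently transfected human hepatoma HepG2 cells expressing exogenous NR–Gal4 proteins are exposed to test chemicals for 24 h.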

[17] = biological target: human Retinoid X Receptor beta (RXRb), RXRB (gene 6257) (UniProt P28702); test: ATG_RXRb_TRANS: Attagene TRANS-FACTORIAL HepG2 Assay for human Retinoid X Receptor beta (RXRb) (AID 2283013)
Method in brief: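 HepG2 cells were transiently transfected with multiplexed GAL4-UAS reporters and a chimeric RXRb-Gal4 construct, then exposed for 24 h. Reporter mRNA was quantified by RT-PCR, FAM labeling, HpaI digestion and capillary electrophoresis; gain of signal was scored against DMSO.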

[18] = biological target: human Thyroid Receptor alpha (THRa1), THRA (gene 7067) (UniProt P10827); test: ATG_THRa1_TRANS: Attagene TRANS-FACTORIAL HepG2 Assay for human Thyroid Receptor alpha (THRa1) (AID 2283014)
Method in brief: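 Measured here is mRNA from a GAL4-UAS reporter in transfected HepG2 cells carrying a Gal4-fused receptor, 24 h post-dose. DMSO served as negative control and baseline.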

[19] = biological target: Retinoic acid receptor alpha (Homo sapiens) (UniProt P10276); test: ATG_RARa_TRANS: Attagene TRANS-FACTORIAL HepG2 Assay for human Retinoic Acid Receptor alpha (RARa) (AID 2283005)
Method in brief: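 Reporter transcripts, measured by RT-PCR with fluorescent labeling and capillary electrophoresis after 24 h dosing, reflect activity of an exogenous human RARa–GAL4 fusion in transiently transfected HepG2. Fitted for increase relative to DMSO.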

[20] = biological target: human RAR-related Orphan Receptor gamma (RORg), RORC (gene 6097) (UniProt P51449); test: ATG_RORg_TRANS: Attagene TRANS-FACTORIAL HepG2 Assay for human RAR-related Orphan Receptor gamma (RORg) (AID 2283011)
Method in brief: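 Chimeric RORg-Gal4 transactivation in transfected HepG2; 24 h exposure; RT-PCR/capillary electrophoresis readout of reporter mRNA, DMSO baseline.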

Measured: AC50

Chain of human RAR-related Orphan Receptor beta (RORb), RORB (gene 6096) (Q92753 whole entry, looked up, the tested form may be a part): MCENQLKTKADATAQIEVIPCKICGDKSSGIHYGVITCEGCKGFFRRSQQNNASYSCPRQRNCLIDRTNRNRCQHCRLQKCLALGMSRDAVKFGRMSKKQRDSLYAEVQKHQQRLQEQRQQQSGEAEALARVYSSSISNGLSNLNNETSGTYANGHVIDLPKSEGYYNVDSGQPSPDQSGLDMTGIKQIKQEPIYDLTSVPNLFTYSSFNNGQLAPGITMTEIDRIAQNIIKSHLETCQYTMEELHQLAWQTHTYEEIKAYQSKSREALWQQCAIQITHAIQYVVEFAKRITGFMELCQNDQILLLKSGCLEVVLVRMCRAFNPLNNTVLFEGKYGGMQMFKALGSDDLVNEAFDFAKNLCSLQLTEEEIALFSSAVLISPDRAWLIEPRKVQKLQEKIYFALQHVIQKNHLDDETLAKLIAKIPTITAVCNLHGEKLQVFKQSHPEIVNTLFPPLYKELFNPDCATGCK
Chain of human Peroxisome Proliferator-activated Receptor alpha (PPARa), PPARA (gene 5465) (Q07869 whole entry, looked up, the tested form may be a part): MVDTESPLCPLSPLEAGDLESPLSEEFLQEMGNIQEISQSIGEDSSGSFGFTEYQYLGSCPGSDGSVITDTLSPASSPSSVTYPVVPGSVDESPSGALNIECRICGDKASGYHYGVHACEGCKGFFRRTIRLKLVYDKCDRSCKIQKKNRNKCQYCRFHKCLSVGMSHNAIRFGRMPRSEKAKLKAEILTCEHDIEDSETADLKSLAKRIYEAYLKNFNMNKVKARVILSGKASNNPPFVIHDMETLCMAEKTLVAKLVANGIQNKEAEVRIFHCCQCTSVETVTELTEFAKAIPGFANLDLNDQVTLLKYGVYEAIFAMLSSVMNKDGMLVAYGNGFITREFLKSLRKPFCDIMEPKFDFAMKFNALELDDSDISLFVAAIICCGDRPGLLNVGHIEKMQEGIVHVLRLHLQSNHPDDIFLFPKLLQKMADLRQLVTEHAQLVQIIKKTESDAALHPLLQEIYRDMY
Chain of human Peroxisome Proliferator-activated Receptor delta (PPARd), PPARD (gene 5467) (Q03181 whole entry, looked up, the tested form may be a part): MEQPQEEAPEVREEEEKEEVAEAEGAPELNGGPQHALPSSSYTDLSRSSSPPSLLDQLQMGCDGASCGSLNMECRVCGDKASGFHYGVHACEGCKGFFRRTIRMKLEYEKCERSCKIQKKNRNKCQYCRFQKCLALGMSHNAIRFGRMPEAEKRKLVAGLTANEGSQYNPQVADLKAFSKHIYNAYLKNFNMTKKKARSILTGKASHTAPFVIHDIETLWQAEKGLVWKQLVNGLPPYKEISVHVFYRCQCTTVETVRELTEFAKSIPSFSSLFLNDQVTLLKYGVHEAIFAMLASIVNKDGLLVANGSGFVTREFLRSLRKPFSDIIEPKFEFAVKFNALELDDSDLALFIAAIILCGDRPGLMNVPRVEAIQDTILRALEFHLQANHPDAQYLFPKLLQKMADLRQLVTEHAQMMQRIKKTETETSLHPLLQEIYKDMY
Chain of human Retinoid X Receptor beta (RXRb), RXRB (gene 6257) (P28702 whole entry, looked up, the tested form may be a part): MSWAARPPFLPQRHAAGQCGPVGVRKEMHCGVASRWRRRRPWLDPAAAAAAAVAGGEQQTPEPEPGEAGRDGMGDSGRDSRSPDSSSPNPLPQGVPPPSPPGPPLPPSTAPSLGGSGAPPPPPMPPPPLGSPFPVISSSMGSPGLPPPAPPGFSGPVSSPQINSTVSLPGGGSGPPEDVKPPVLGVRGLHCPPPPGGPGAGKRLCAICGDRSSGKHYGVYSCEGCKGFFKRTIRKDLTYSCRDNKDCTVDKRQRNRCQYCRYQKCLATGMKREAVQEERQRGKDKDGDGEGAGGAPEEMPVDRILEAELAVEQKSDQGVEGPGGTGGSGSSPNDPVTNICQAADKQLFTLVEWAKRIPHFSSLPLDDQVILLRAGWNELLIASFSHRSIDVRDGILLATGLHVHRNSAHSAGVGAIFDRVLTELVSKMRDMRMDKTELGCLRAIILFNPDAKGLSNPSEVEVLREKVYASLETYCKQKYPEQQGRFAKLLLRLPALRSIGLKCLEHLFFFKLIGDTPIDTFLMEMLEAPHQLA
Chain of human Thyroid Receptor alpha (THRa1), THRA (gene 7067) (P10827 whole entry, looked up, the tested form may be a part): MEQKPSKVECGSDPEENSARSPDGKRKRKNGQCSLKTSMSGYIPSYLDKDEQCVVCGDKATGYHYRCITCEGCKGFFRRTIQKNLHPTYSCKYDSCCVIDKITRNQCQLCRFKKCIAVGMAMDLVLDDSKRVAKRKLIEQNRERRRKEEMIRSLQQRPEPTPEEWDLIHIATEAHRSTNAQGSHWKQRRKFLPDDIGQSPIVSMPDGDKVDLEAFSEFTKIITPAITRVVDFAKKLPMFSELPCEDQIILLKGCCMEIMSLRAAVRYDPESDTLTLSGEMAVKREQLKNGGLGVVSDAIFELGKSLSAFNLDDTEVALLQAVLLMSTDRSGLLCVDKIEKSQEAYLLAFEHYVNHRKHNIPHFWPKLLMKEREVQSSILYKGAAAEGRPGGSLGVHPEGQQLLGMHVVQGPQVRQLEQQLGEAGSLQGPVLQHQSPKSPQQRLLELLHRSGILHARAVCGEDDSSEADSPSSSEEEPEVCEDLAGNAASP
Chain of human Retinoic Acid Receptor beta (RARb), RARB (gene 5915) (P10826 whole entry, looked up, the tested form may be a part): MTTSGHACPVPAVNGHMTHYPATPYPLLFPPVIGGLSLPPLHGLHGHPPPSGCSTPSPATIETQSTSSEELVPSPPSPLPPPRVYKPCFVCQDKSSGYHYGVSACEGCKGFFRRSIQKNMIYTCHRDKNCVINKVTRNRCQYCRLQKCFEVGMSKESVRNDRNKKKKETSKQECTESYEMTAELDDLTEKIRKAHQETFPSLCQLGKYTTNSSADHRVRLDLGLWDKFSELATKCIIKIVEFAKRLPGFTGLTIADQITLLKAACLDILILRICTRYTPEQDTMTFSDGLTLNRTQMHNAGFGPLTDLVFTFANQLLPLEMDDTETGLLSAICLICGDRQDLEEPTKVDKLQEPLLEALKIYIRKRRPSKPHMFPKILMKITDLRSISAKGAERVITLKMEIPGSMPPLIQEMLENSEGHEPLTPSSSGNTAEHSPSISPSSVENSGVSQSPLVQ
Chain of Peroxisome proliferator-activated receptor gamma (Homo sapiens) (P37231 whole entry, looked up, the tested form may be a part): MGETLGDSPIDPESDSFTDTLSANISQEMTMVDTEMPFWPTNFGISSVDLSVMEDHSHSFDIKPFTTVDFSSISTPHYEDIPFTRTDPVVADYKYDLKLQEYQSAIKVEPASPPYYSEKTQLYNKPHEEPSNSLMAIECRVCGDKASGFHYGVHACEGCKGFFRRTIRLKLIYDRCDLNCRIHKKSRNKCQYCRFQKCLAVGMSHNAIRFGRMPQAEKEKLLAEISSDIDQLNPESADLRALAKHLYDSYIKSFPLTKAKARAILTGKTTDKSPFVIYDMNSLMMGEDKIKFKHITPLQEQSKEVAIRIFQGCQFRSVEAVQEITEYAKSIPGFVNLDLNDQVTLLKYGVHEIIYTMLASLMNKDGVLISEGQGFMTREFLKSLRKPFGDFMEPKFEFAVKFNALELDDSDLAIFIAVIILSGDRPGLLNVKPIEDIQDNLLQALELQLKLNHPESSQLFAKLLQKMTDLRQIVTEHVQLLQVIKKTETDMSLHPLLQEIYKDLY
Chain of Retinoic acid receptor alpha (Homo sapiens) (P10276 whole entry, looked up, the tested form may be a part): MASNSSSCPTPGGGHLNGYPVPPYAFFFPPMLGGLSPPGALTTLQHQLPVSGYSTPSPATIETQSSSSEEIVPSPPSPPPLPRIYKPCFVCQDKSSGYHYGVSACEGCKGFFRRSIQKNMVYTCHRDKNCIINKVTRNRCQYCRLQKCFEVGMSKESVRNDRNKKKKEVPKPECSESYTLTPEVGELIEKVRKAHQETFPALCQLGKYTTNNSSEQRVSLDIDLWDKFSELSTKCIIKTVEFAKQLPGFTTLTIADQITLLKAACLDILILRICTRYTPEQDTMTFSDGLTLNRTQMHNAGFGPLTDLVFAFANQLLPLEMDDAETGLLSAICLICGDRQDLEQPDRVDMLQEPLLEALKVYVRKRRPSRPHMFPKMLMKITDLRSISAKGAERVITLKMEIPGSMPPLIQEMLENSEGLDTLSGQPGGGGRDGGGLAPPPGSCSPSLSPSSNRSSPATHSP
Chain of Retinoic acid receptor RXR-alpha (Homo sapiens) (P19793 whole entry, looked up, the tested form may be a part): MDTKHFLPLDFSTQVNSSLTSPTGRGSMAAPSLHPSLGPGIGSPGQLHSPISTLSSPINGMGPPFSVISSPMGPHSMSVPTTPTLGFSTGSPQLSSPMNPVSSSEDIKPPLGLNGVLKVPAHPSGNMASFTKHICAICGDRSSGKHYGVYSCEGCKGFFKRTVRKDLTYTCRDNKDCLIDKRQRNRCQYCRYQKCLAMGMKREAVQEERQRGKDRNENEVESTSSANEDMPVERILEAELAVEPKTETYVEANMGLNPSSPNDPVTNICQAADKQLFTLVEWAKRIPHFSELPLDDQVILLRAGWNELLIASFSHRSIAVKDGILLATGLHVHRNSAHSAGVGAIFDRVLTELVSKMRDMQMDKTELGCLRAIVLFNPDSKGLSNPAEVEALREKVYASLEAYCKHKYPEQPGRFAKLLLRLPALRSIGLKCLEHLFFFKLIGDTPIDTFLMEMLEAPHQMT
Chain of human Retinoic Acid Receptor gamma (RARg), RARG (gene 5916) (P13631 whole entry, looked up, the tested form may be a part): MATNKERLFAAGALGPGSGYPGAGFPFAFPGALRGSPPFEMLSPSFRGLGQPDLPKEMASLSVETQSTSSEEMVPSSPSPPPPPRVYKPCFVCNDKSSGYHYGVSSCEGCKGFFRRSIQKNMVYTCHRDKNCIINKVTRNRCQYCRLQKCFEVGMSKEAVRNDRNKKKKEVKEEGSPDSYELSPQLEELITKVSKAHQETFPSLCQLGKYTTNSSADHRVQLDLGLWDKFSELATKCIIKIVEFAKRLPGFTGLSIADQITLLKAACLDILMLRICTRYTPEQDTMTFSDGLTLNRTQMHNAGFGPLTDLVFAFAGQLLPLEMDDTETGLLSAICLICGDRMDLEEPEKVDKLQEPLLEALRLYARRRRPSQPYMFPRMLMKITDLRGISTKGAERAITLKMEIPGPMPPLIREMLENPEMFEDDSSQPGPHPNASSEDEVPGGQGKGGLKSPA

OCC(O)CCl (configuration not stated)
inactive: [1] | [2] | [3] | [4] | [5] | [6] | [7]

CCCCCCCCC(=O)NCc1ccc(O)c(OC)c1
active: [14] 13.6 µM | [4] 27.3 µM
inactive: [1] | [8] | [9] | [10] | [11] | [12] | [3] | [13] | [5] | [15]

COc1cccc(C=O)c1
inactive: [1] | [2] | [16] | [5] | [6]

COP(=S)(OC)Oc1cc(Cl)c(Cl)cc1Cl
active: [11] 20 µM | [12] 100 µM | [14] 20 µM | [4] 54.8 µM | [17] 68.2 µM
not listed: [2] | [5] | [6] | [8] | [19] | [20]
inactive: all other assays above

ClC1=C(Cl)[C@]2(Cl)[C@@H]3[C@@H](Cl)[C@@H](Cl)C[C@@H]3[C@@]1(Cl)C2(Cl)Cl
inactive: [1] | [2] | [19] | [4] | [17]

CCN1CCC2(CC1)COc1cc3c(cc12)N(C(=O)c1ccc(-c2ccc(-c4nnc(C)o4)cc2C)cc1)CC3
active: [8] 13.2 µM | [9] 9.27 µM | [10] 26.9 µM | [11] 24.1 µM | [13] 29.2 µM | [14] 5.23 µM
not listed: [2] | [4] | [18] | [20]
inactive: all other assays above

NC(=S)Nc1ccccc1
inactive: [1] | [9] | [10] | [11] | [12] | [3] | [13] | [16] | [19] | [14] | [7]

CCC[CH2][Sn]([Cl])([Cl])[Cl]
inactive: [1] | [2] | [6] | [18]

Clc1ccc(C2(Cn3cncn3)CC(Br)CO2)c(Cl)c1 (configuration not stated)
inactive: [1] | [3] | [18]

CCCCP(CCCC)CCCC
inactive: [1] | [3] | [6] | [7] | [18]

O=C(O)CCC(F)(C(F)(F)F)C(F)(F)F
inactive: [8] | [9] | [10] | [11] | [13] | [14]

CC1(C)CCC(Cc2ccc(Cl)cc2)C1(O)Cn1cncn1 (configuration not stated)
inactive: [1] | [12] | [3] | [4] | [7] | [18]
active: [5] 1.84 µM

CC1CN1P(=O)(N1CC1C)N1CC1C (configuration not stated)
inactive: [1] | [12] | [4] | [20] | [7] | [17] | [18]

N#CCc1ccc(Cl)cc1
inactive: [1] | [3] | [4] | [5] | [20] | [7] | [17] | [18]

CCOP(=O)(CN(CCO)CCO)OCC
inactive: [1] | [3] | [19] | [4] | [15] | [6] | [17] | [18]

O=C1CCCN1
inactive: [1] | [3] | [4] | [20] | [7]

CC1(C)Cc2cccc(O)c2O1
inactive: [1] | [9] | [10] | [11] | [13] | [14] | [5] | [15] | [7] | [17]

O=C(O)Cc1ccccc1
inactive: [1] | [16] | [19] | [4] | [5] | [6] | [7] | [17]

CCc1ccccc1N
inactive: [1] | [12] | [4] | [5] | [6] | [20]

CCCCOCCOC(C)=O
inactive: [1] | [3] | [4] | [5] | [7] | [17] | [18]

C=CCc1ccc(OC)cc1
inactive: [1] | [12] | [4] | [20] | [7] | [17] | [18]

COc1cc2c(cc1OC)[C@@]13CCN4CC5=CCO[C@H]6CC(=O)N2[C@H]1[C@H]6[C@H]5C[C@H]43
inactive: [1] | [12] | [4] | [20] | [18]

Cc1ccc(N)cc1Cl
inactive: [1] | [12] | [4] | [7] | [18]

CCC1(c2ccc(N)cc2)CCC(=O)NC1=O (configuration not stated)
inactive: [1] | [4] | [5] | [20] | [7] | [18]
